Where “and” joins values, the source holds several entries; their conditions need not be identical. Equal values may be shown once.
What was measured:
[1] = target: Sphingosine kinase 1 (Homo sapiens) (UniProt Q9NYA1); conditions: at 1 µM;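 also: mean SPHK1 inhibition value reported from the GSK PKIS kinase panel screen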
[2] = target: T1, Sphingosine kinase 2 (Homo sapiens) (UniProt Q9NRA0); conditions: at 0.1 µM
T1 sequence (whole entry): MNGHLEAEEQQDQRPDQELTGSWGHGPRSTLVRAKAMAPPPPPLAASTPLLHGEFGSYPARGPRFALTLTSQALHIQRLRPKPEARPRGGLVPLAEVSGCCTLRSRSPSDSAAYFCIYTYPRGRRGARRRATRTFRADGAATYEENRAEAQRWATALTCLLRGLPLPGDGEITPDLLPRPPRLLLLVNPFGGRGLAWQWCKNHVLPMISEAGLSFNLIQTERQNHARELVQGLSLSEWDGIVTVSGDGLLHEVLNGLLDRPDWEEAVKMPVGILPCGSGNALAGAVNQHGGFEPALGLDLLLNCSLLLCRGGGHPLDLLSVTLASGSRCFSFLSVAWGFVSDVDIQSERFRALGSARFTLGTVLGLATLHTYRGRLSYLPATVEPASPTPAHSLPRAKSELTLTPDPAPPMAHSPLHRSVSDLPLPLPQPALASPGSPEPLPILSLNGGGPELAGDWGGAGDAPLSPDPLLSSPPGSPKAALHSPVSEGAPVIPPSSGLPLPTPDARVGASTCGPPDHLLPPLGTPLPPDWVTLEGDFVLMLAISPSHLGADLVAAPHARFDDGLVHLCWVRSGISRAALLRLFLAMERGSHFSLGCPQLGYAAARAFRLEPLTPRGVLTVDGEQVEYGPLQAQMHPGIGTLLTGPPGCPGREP

[3] = target: T1, Sphingosine kinase 2 (Homo sapiens); conditions: at 1 µM
[4] = target: Casein kinase II subunit alpha (Homo sapiens) (UniProt P68400); conditions: at 0.1 µM
[5] = target: Casein kinase II subunit alpha (Homo sapiens) (UniProt P68400); conditions: at 1 µM
[6] = target: T2, Inhibitor of nuclear factor kappa-B kinase subunit alpha (Homo sapiens) (UniProt O15111); conditions: at 0.1 µM
T2 sequence (whole entry): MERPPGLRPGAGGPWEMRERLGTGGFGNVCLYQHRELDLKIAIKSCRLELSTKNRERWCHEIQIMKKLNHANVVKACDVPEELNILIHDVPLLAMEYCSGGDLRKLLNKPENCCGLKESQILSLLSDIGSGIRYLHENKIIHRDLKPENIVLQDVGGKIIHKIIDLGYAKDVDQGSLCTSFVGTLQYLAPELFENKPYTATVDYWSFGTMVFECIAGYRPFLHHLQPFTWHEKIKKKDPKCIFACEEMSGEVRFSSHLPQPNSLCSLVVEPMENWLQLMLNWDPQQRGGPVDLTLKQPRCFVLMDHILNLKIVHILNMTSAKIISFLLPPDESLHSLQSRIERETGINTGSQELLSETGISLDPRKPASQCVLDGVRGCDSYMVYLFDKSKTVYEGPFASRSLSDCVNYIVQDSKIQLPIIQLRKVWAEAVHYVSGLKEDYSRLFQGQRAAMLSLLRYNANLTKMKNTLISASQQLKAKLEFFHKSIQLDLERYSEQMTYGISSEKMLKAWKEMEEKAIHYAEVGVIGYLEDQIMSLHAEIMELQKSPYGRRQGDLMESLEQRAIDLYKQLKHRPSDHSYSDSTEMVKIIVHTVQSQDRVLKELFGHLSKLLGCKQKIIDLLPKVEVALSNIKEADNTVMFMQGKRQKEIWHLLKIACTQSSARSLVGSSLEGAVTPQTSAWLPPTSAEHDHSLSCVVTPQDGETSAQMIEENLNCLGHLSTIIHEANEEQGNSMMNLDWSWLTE

[7] = target: T2, Inhibitor of nuclear factor kappa-B kinase subunit alpha (Homo sapiens); conditions: at 1 µM
[8] = target: T3, Inhibitor of nuclear factor kappa-B kinase subunit beta (Homo sapiens) (UniProt O14920); conditions: at 0.1 µM
T3 sequence (whole entry): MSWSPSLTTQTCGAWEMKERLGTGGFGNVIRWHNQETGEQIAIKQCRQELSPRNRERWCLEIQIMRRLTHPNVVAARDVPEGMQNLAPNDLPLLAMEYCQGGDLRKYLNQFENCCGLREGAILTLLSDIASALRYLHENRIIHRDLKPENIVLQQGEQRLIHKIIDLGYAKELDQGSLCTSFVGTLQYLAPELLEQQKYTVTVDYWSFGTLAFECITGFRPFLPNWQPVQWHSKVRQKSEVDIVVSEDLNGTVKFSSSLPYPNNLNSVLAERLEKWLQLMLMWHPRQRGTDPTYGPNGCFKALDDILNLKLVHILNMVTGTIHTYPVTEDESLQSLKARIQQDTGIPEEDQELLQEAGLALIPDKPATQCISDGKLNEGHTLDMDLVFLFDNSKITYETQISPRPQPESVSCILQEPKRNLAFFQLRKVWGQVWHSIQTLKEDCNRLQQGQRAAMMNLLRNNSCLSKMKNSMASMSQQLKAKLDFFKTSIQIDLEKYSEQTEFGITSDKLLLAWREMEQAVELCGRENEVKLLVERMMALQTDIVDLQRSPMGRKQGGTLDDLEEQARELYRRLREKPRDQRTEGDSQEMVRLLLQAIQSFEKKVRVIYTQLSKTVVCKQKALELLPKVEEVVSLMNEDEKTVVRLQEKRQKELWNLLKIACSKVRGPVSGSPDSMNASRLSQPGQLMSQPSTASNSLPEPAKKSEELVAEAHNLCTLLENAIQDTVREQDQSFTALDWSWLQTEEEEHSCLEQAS

[9] = target: T3, Inhibitor of nuclear factor kappa-B kinase subunit beta (Homo sapiens); conditions: at 1 µM
[10] = target: T4, Inhibitor of nuclear factor kappa-B kinase subunit epsilon (Homo sapiens) (UniProt Q14164); conditions: at 0.1 µM
T4 sequence (whole entry): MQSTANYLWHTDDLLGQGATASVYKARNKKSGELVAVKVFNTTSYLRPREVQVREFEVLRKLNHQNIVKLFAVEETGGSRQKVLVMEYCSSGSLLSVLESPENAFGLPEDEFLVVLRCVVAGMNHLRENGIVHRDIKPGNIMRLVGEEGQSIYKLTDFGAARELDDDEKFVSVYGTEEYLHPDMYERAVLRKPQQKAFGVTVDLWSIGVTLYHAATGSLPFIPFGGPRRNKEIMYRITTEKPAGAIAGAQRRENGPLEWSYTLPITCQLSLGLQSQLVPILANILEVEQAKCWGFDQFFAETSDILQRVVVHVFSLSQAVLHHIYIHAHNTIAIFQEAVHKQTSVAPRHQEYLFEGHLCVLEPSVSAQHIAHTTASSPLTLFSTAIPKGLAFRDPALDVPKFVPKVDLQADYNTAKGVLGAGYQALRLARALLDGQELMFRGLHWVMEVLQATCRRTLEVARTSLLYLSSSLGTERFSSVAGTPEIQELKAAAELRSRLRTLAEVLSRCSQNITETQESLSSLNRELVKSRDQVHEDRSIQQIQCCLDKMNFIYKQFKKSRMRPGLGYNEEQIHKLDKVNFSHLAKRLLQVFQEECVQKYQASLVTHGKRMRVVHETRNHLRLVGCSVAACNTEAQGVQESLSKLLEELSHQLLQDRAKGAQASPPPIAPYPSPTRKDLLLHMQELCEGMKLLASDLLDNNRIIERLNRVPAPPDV

[11] = target: T4, Inhibitor of nuclear factor kappa-B kinase subunit epsilon (Homo sapiens); conditions: at 1 µM
[12] = target: T5, Serine/threonine-protein kinase Nek1 (Homo sapiens) (UniProt Q96PY6); conditions: at 0.1 µM
T5 sequence (whole entry): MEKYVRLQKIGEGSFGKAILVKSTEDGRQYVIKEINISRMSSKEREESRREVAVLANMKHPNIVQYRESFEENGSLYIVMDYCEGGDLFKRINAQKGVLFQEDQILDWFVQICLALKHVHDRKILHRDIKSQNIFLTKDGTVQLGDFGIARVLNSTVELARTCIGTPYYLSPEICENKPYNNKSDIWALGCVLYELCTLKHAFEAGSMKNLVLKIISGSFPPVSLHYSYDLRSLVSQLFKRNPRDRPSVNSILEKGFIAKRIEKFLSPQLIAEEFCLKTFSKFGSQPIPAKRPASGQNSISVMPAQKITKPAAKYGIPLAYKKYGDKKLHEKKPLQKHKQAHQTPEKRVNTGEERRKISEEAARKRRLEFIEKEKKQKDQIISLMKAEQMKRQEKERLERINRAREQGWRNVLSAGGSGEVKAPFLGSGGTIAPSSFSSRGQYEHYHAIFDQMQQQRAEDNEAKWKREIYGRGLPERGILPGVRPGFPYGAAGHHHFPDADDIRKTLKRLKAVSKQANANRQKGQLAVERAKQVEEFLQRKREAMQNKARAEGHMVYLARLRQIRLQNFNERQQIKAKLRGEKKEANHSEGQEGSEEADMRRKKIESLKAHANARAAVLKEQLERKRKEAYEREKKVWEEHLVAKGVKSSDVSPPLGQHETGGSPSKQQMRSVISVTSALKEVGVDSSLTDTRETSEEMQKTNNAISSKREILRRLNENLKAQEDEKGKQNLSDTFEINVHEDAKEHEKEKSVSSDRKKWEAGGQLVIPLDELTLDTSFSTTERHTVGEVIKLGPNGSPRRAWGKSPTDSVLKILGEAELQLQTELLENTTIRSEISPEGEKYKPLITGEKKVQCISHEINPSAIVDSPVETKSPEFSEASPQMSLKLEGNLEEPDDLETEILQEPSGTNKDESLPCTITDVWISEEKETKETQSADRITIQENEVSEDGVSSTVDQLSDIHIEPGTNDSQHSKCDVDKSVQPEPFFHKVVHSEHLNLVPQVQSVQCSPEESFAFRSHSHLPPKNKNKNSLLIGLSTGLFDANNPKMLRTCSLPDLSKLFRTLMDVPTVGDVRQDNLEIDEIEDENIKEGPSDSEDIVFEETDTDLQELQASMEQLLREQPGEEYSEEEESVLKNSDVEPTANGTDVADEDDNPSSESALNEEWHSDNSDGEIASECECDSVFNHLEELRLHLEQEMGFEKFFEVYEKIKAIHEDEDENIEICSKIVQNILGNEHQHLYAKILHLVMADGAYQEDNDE

[13] = target: T5, Serine/threonine-protein kinase Nek1 (Homo sapiens); conditions: at 1 µM
[14] = target: T6, Serine/threonine-protein kinase Nek2 (Homo sapiens) (UniProt P51955); conditions: at 0.1 µM
T6 sequence (whole entry): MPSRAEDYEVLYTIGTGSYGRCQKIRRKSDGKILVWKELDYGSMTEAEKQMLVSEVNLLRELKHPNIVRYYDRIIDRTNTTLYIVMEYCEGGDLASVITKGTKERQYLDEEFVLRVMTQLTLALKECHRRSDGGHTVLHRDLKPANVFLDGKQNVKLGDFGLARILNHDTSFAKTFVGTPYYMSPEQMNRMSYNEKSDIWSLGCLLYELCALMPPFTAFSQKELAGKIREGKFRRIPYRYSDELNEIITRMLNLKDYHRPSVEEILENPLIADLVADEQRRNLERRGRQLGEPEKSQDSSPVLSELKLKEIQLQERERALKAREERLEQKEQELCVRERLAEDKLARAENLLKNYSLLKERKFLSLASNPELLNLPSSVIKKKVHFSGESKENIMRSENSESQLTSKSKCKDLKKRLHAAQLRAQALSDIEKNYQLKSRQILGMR

[15] = target: T6, Serine/threonine-protein kinase Nek2 (Homo sapiens); conditions: at 1 µM
[16] = target: Serine/threonine-protein kinase Nek6 (Homo sapiens) (UniProt Q9HC98); conditions: at 0.1 µM
[17] = target: Serine/threonine-protein kinase Nek6 (Homo sapiens) (UniProt Q9HC98); conditions: at 1 µM
[18] = target: Serine/threonine-protein kinase Nek7 (Homo sapiens) (UniProt Q8TDX7); conditions: at 0.1 µM
[19] = target: Serine/threonine-protein kinase Nek7 (Homo sapiens) (UniProt Q8TDX7); conditions: at 1 µM
[20] = target: T7, Serine/threonine-protein kinase Nek9 (Homo sapiens) (UniProt Q8TD19); conditions: at 0.1 µM;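 also: reported value is the mean percent inhibition of NEK9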
T7 sequence (whole entry): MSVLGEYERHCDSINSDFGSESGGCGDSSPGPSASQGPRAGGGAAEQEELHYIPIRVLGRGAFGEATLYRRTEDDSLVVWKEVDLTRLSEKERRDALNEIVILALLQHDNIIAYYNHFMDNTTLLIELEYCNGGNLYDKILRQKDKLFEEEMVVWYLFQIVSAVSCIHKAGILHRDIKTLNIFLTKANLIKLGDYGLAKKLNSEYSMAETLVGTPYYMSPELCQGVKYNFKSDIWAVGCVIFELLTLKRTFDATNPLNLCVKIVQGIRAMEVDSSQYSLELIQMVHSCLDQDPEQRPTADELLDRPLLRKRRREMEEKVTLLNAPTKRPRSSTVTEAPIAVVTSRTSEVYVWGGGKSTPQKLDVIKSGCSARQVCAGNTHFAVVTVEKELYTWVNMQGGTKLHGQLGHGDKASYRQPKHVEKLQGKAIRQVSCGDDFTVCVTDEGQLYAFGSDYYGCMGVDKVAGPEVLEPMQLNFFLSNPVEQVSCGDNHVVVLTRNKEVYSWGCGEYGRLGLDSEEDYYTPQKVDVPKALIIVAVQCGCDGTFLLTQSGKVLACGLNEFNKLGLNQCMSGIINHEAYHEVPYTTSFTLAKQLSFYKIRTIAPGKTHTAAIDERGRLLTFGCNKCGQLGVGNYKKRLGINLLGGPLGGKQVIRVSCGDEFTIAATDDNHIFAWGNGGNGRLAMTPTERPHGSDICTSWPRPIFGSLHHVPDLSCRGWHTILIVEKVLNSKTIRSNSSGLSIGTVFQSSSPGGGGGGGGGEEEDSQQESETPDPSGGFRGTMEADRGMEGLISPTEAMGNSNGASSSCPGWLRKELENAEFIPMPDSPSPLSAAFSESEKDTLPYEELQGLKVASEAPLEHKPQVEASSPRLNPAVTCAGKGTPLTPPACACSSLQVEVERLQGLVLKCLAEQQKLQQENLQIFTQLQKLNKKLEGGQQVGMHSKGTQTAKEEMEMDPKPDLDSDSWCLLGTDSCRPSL

Serine/threonine-protein kinase Nek6 (Homo sapiens), sequence (Q9HC98 whole entry): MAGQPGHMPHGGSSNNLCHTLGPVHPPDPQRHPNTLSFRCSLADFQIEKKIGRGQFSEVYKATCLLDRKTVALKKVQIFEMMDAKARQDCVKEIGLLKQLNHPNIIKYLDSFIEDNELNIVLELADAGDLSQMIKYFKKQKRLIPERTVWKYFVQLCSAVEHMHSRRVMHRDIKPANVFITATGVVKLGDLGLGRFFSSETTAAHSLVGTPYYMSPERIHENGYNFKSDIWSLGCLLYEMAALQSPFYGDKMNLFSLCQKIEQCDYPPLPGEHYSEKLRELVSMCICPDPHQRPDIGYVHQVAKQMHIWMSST
Sphingosine kinase 1 (Homo sapiens), sequence (Q9NYA1 whole entry): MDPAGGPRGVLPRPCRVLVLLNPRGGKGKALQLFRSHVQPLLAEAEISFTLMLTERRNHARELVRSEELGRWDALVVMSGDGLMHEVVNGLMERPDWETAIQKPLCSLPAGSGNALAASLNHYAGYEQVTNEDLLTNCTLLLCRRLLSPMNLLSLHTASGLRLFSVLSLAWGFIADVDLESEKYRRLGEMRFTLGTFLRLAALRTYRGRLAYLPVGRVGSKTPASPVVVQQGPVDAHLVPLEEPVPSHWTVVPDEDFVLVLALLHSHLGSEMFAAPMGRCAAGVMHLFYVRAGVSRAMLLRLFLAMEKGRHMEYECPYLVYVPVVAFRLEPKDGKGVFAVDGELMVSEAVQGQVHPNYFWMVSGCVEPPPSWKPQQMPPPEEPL
Serine/threonine-protein kinase Nek7 (Homo sapiens), sequence (Q8TDX7 whole entry, looked up): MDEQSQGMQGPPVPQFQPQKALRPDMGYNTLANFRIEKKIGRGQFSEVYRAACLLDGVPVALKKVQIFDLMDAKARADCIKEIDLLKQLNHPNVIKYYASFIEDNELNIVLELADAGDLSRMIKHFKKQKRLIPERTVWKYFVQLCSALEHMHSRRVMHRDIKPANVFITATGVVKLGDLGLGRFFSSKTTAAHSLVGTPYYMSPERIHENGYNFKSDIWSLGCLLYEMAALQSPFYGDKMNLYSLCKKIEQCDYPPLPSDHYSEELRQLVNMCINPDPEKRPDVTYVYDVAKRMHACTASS
Casein kinase II subunit alpha (Homo sapiens), sequence (P68400 whole entry, looked up): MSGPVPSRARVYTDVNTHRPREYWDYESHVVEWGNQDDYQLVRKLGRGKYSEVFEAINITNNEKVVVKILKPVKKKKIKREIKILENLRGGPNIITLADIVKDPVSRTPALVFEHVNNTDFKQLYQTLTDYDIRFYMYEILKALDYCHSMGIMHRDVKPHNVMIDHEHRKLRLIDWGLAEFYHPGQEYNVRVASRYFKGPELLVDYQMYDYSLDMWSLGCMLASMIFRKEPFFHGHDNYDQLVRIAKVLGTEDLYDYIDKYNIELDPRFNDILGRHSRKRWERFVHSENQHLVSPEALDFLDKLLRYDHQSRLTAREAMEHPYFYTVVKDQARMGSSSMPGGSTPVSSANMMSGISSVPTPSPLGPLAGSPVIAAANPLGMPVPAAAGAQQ

SMILES	inhibition [1]	inhibition [2]	inhibition [3]	inhibition [4]	inhibition [5]	inhibition [6]	inhibition [7]	inhibition [8]	inhibition [9]	inhibition [10]	inhibition [11]	inhibition [12]	inhibition [13]	inhibition [14]	inhibition [15]	inhibition [16]	inhibition [17]	inhibition [18]	inhibition [19]	inhibition [20]
COc1cc(N2CCN(C(C)C)CC2)ccc1Nc1nc(Nc2cccc(F)c2C(=O)O)c2cc[nH]c2n1	-1.68%	-0.64%	-0.33%	6.3%	22.4%	4.18%	3.93%	6.66%	8.91%	5.22%	7.25%	2.08%	5.01%	5.22%	3.86%	2.61%	5.14%	3.58%	3.43%	9.89%
CN1CCC(C(=O)Nc2n[nH]c3nc(-c4ccc(O)cc4)c(Br)cc23)CC1	0.24% and -1.35%	0.67% and 1.32%	1.49% and 0%	6.41% and 0.96%	13.3% and 1.03%	1.72% and -1.22%	-1.54% and 2.39%	6.9% and 3.32%	12.8% and 4.3%	8.54% and 3.19%	9.87% and 4.68%	2.56% and 2.33%	5.56% and 3.3%	4.35% and 2.88%	2.67% and 2.08%	3.12% and 2.62%	6.77% and 0.79%	7.02% and 1.88%	10% and 8.97%	9.98% and 4.62%
